Test results from PubChem BioAssay AID2322 (Broad Institute, 2010).
The campaign covered roughly 27,000 compounds. About 120 (0.44%) were called active. What follows is part of a selection rich in actives, with near analogues and random picks from the rest. Values without a mark were called inactive. No stated cut-off is given here; in the data, active means inhibition above about 20%; inconclusive means no clear call, values can overlap the other calls; inactive means below that.

What follows are molecules tested against Serine/threonine-protein kinase 33 (Homo sapiens) (UniProt Q9BYT3) (assay: STK33 kinase inhibitors, primary screen, biochemical, luminescence, ADP-Glo, MBP substrate (AID 2322)). Details: at 12.5 µM, stronger effect = higher value.
Serine/threonine-protein kinase 33 (Homo sapiens), sequence (Q9BYT3 whole entry, looked up): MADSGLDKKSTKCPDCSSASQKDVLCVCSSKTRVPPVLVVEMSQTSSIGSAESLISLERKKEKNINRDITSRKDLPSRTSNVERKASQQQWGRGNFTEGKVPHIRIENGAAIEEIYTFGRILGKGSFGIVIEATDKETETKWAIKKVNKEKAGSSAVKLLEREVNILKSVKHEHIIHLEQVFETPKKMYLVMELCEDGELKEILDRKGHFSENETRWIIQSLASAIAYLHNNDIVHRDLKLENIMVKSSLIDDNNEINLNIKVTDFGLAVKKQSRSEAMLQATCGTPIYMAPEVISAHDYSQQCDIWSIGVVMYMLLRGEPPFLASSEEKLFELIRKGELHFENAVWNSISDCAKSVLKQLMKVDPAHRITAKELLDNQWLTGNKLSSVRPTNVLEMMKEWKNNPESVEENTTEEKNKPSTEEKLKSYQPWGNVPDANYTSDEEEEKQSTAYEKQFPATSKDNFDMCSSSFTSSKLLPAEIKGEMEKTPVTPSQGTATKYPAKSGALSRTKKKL
Molecule `Cc1ccc(N(C(C)C(=O)Nc2ccc(F)c(Cl)c2)S(C)(=O)=O)cc1C` (stereo not drawn) has an inhibition of -3.25%. `CCc1cc(Br)cc(C)c1NC(=O)CSc1nnc(-c2ccc(Cl)cc2)n1C` gave an inhibition of 3.71%. Molecule `CC1(C)CC[C@]2(C(=O)O)CC[C@]3(C)C(=CCC4[C@@]5(C)CC[C@H](OC6O[C@H](CO)[C@@H](O)[C@H](O[C@@H]7O[C@H](CO)[C@@H](O)[C@H](O)[C@H]7O)[C@H]6O)C(C)(C)C5CC[C@]43C)[C@@H]2C1` (stereo partly drawn) has an inhibition of -3.3%. `Cc1ccc(-c2nc(S(=O)(=O)c3ccc(Br)cc3)c(SCC(N)=O)o2)cc1` was tested, and the inhibition was 4.38%. In the case of `CNC[C@H]1OCc2cnnn2CCCC(=O)N([C@H](C)CO)C[C@@H]1C`, the inhibition is reported as 2.08%. `CCn1c(SCC(=O)Nc2ccc3c(c2)OCCO3)nnc1-c1ccncc1` was tested, and the inhibition was 0.907%. Molecule `O=C(c1cc([N+](=O)[O-])ccc1NCc1cccnc1)N1CCOCC1` has an inhibition of 0.472%. `O=C(CCn1nc(-c2ccccc2)c2ccccc2c1=O)Nc1cccc(Br)c1` showed an inhibition of 8.57%. Molecule `C[C@@H]1CN([C@@H](C)CO)C(=O)CCCn2cc(nn2)CO[C@@H]1CN(C)S(=O)(=O)c1ccccc1C#N` has an inhibition of -7.04%. With `COc1ccc(N(CC(=O)Nc2cccnc2)S(C)(=O)=O)c(OC)c1` the inhibition was 1.05%. Molecule `Cc1noc(C)c1NC(=O)Nc1ccc2c(c1)C(=O)N([C@H](C)CO)C[C@H](C)[C@@H](CN(C)C(=O)Nc1ccc(C(F)(F)F)cc1)O2` has an inhibition of 3.9%. In the case of `COc1ccc(/C=C/C(=O)O[C@@H]2[C@@H](OC(=O)/C=C/c3ccc(OC)cc3)[C@H](C)O[C@@H](O[C@H]3[C@@H]4C=CO[C@@H](O[C@@H]5O[C@H](CO)[C@@H](O)[C@H](O)[C@H]5O)[C@@H]4[C@@]4(CO)O[C@@H]34)[C@@H]2OC(C)=O)cc1`, the inhibition is reported as -0.911%. `Cc1ccc(NC(=O)CCCN2C(=O)c3ccccc3C2=O)cc1` gave an inhibition of 0.883%. Work on `CN1C(=O)C(O)(CC(=O)c2ccco2)c2cc([N+](=O)[O-])ccc21` (stereo not drawn) yielded an inhibition of 1.09%. `O=C(CN1CCCC1)Nc1sc2c(c1C(=O)Nc1ccccc1)CCCC2` was tested, and the inhibition was -1.02%. With `COc1ccc(NC(=O)O[C@@H](c2ccc(OCCO)cc2)[C@@H](C)CCO)cc1` the inhibition was 0.388%. Work on `O=C(COc1ccc2oc3c(c2c1)CCCC3)Nc1cccnc1` yielded an inhibition of -2.38%. `C[C@H]1CN([C@@H](C)CO)C(=O)c2cc(NC(=O)Cc3cn(C)c4ccccc34)ccc2O[C@H]1CN(C)CC1CCCCC1` was tested, and the inhibition was 0.289%. For `C[C@H]1CN([C@@H](C)CO)C(=O)CCCn2nncc2CO[C@@H]1CN(C)S(=O)(=O)c1cccc(C#N)c1`, the inhibition was 4.45%. For `O=C(CSc1nc2ccccc2s1)c1cc2ccccc2oc1=O`, the inhibition was -1.09%. In the case of `O=C(COc1ccc2c(=O)c(-c3ccccc3)coc2c1)Nc1ccc(F)cc1`, the inhibition is reported as 1.18%. In the case of `Cc1ccc([N+](=O)[O-])cc1NC(=O)CSc1nnc(-c2ccncc2)n1C`, the inhibition is reported as -0.493%. `COC(=O)c1ccc(NC(=O)CSc2nc(-c3ccccc3)c(-c3ccccc3)[nH]2)cc1` showed an inhibition of 0.633%. `COC(=O)c1ccc(NC(=O)CN(c2ccc(C)c(Cl)c2)S(C)(=O)=O)cc1` gave an inhibition of -2.86%. For `CC(C)(C)c1ccc(OCC(=O)NCc2ccccn2)c(Br)c1`, the inhibition was -6.11%. For `C[C@H](CO)N1C[C@H](C)[C@H](CN(C)C)Oc2ncc(/C=C/c3ccccc3)cc2C1=O`, the inhibition was -3.66%. For `Nc1ccc2c3c(cccc13)C(=O)NC2=O`, the inhibition was 28.5% (active). `c1ccc(-n2c(SCc3nc4ccccc4s3)nnc2-c2ccncc2)cc1` was tested, and the inhibition was 1.5%.
